Data taken from PubChem BioAssay AID463190 (Sanford-Burnham Center for Chemical Genomics, 2010).
Hit rate of the full screen: of about 330,000 compounds, about 7,300 (2.2%) were called active. Shown is part of a subset that was picked to be rich in actives. Values without a mark were called inactive.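 The calls were made as follows: active = inhibition of at least 40%; inactive = the rest.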

experiment: growth inhibitors of tim10-1 mutant yeast, primary screen, luminescence, uHTS (AID 463190);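 also: mutant grown at 25 °C; 0% = DMSO wells with yeast and 100% = wells holding no yeast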; settings: S. cerevisiae tim10-1 ts strain growth, BacTiter-Glo, 24 h; at 20 µM; hits give high values

Going from `Cc1cccc(C(=O)OC(C)C(=O)NC2CCCc3ccccc32)c1O` (stereo unspecified) to `CC(OC(=O)c1ccccc1N1C(=O)C2C3CCC(C3)C2C1=O)C(=O)c1ccccc1` (stereo unspecified), the inhibition rises from 14.7% to 22.1%.

Compared with `Fc1cccc2ncnc(OCc3ccccc3)c12`, `COc1cccc(CNc2nc(C(F)(F)F)nc3ccccc23)c1` is higher in inhibition: 5.91% for the first, 39.2% for the second.

First: Cc1occc(=O)c1OCc1ccc(F)cc1
Second: CCN(CC(=O)NCc1ccco1)S(=O)(=O)c1ccc(F)cc1
The inhibition of the first is higher: 1.21% for the first, -17.2% for the second.

Going from `O=c1[nH]c2ccccc2s1` to `Cc1cc2cc(CNC(=O)c3cccs3)ccc2[nH]1`, the inhibition falls from 8.84% to -2.64%.

Going from `O=C(NC(=S)NC1CCCCC1)c1ccc(Cl)cc1` to `O=C(NC1CCCCCC1)c1cccnc1Sc1ccc(Cl)cc1`, the inhibition falls from 34.7% to 17.4%.

Going from `Cc1cnc(CN(C)C(=O)CC2C(=O)NCCN2Cc2cccc(F)c2F)[nH]1` (stereo unspecified) to `COc1cccc(CN(C)CC2CCCN(CCc3ccc(Cl)cc3)C2)c1OC` (stereo unspecified), the inhibition falls from 0.623% to -21.5%.

Compared with `CC(C)OCC(O)CN1CCN(C(c2ccccc2)c2ccccc2)CC1` (stereo unspecified), `COc1ccc(C2(CNC(=O)C(c3ccccc3)c3ccccc3)CCOCC2)cc1OC` is higher in inhibition: 6.5% for the first, 15.2% for the second.

Compared with `COC(=O)COc1ccc(C2NC(=O)NC(C)=C2C(=O)NCc2ccccc2)cc1OC` (stereo unspecified), `CCOc1ccc(NC(=O)CN(C)C(=O)Cn2c(=O)cnc3ccccc32)cc1OCC` is lower in inhibition: 1.06% for the first, -8.6% for the second.

Going from `Cc1ccc(SCC2=NNC(=O)C2)cc1` to `Cn1c2ccccc2n2c(=O)c(=O)n(CC(=O)c3ccc(F)cc3)nc12`, the inhibition falls from 33.5% to -14.7%.

Compared with `O=C(CSc1nc(Nc2ccccc2)nc(N2CCOCC2)n1)Nc1cc(Cl)ccc1O`, `C/C(=N\Nc1nc(N2CCOCC2)nc(N2CCOCC2)n1)c1ccc([N+](=O)[O-])cc1` is higher in inhibition: -0.275% for the first, 14% for the second.

Going from `Cc1cc(C)n(C(=O)CCNC(=O)c2ccccc2Cl)n1` to `COc1ccc(CCOC(=O)CNC(=O)c2ccc(Cl)cc2Cl)cc1`, the inhibition rises from -10.3% to 18.1%.

Going from `O=C(COc1ccccc1)Nc1ccc(F)cc1` to `O=C(COC(=O)C1CC2C=CC1C2)Nc1ccccc1` (stereo unspecified), the inhibition rises from 12.1% to 13.3%.

Going from `CN(c1ccc(OCC(=O)O)cc1)S(=O)(=O)c1ccc2ccccc2c1` to `COC(=O)C(C)NC(=O)COc1ccc2ccccc2c1` (stereo unspecified), the inhibition falls from 11.1% to 8.45%.

First: CC(=O)Nc1ccc(S(=O)(=O)N2CCC(C(=O)NC3CC3)CC2)cc1
Second: O=C(Nc1ccc2cn[nH]c2c1)c1ccc(S(=O)(=O)N2CCOCC2)cc1
The inhibition of the first is higher: 5.84% for the first, -2.72% for the second.

First: Cc1cc2nc(-c3ccc(NC(=O)c4cccnc4)cc3)oc2cc1C
Second: O=C(Nc1ccc2oc(-c3ccc4ccccc4c3)nc2c1)c1cccs1
The inhibition of the first is higher: 12.5% for the first, 3.31% for the second.

Going from `Cc1ccc(NC(=O)COC(=O)CCc2nc3ccccc3n2-c2ccccc2)c(C)c1` to `CN(NC(=O)c1ccccc1F)c1nc(C(F)(F)F)nc2ccccc12`, the inhibition falls from 10.3% to 6.21%.

Compared with `Cc1ccc2c(c1)C1CN(C)CCC1N2S(=O)(=O)c1cccc(F)c1` (stereo unspecified), `Cc1ccc2c(c1)C1CN(C)CCC1N2C(=S)Nc1ccc(OC(F)F)cc1` (stereo unspecified) is lower in inhibition: 3.83% for the first, 3.44% for the second.

Going from `COCC(=O)Nc1c(I)c(C(=O)NCC(O)CO)c(I)c(C(=O)N(C)CC(O)CO)c1I` (stereo unspecified) to `CCOC(=O)c1cc(C(C)C)sc1NC(=O)COC(=O)c1nccnc1N`, the inhibition rises from 6% to 9.86%.

Going from `Cc1ccc(/C=C/C(=O)O)cc1S(=O)(=O)N1CCC(Cc2ccccc2)CC1` to `COc1cc(CN2CCC(n3nccc3NC(=O)CCCc3ccccc3)CC2)ccc1O`, the inhibition rises from -0.486% to 25.4%.

First: Nc1cc(C(F)(F)F)ccc1N1CCOCC1
Second: Cc1cc(/C=C2/SC(=O)N(CC(=O)N3CCCC3)C2=O)ccc1N1CCOCC1
The inhibition of the first is higher: 11.6% for the first, 3.32% for the second.

Going from `CCc1ccc(C(CNc2nc(C(F)(F)F)nc3ccccc23)N(C)C)cc1` (stereo unspecified) to `CCc1cccc(CC)c1NC(=S)Nc1ccc2cn[nH]c2c1`, the inhibition falls from 29.3% to 18.2%.

First: COc1ccc(N2CCN(C(=O)/C(C#N)=C/c3ccccc3)CC2)cc1
Second: COc1ccc(/C=C(\C#N)C(=O)OCC(=O)N(C)C2CCS(=O)(=O)C2)cc1 (stereo unspecified)
The inhibition of the first is higher: 18.8% for the first, -4.56% for the second.

Compared with `Cc1ccc(Nc2c(F)c(F)c(F)c(F)c2C(=O)O)c(C)c1`, `COc1ccc(C(=O)C2CCCN(C(=O)c3cc4nc(C)cc(C)n4n3)C2)cc1F` (stereo unspecified) is higher in inhibition: -6.12% for the first, 26.4% for the second.

Compared with `Oc1[nH]c2ccc(Br)cc2c1N=Nc1nn[nH]n1`, `NS(=O)(=O)c1ccc(N=Nc2c(O)[nH]c3ccc(Br)cc23)cc1` is lower in inhibition: 16.7% for the first, -13% for the second.

First: c1ccc(-c2cc(-c3ccccc3)[nH]n2)cc1
Second: Nc1cccc(-c2cc(-c3ccccc3)nc(-c3cccc(N)c3)n2)c1
The inhibition of the first is lower: 7% for the first, 26.4% for the second.

Going from `CCNc1nc(NCC)nc(N(C)n2cnnc2)n1` to `CCc1nc(C)cn1S(=O)(=O)c1cc(OC)c(C)cc1C`, the inhibition rises from 13.1% to 14.4%.

Going from `O=C1N=C2SCCN2/C1=C\c1c(Cl)cccc1Cl` to `O=C(Nc1nnc(CCN2CCCCC2)s1)c1cccc(Cl)c1`, the inhibition rises from -18.2% to -12.8%.

Going from `CNC(=O)N1c2ccccc2C=Cc2ccccc21` to `Cc1nn(Cc2ccccc2)c2c1C(c1ccccc1)C(C#N)=C(N)O2` (stereo unspecified), the inhibition rises from -1.34% to 30.9%.

Going from `Cc1cc(C)cc(OCC(=O)O/N=C(\N)Cc2ccc([N+](=O)[O-])cc2)c1` to `O=C(COC(=O)Cc1ccc([N+](=O)[O-])cc1)NC1CCCCCC1`, the inhibition falls from 19.4% to 13.1%.

First: O=C(COC(=O)C1CCCCC1)Nc1ccc([N+](=O)[O-])cc1
Second: O=C(Oc1ccc([N+](=O)[O-])cc1)c1ccc(Cl)c(S(=O)(=O)N2CCCCC2)c1
The inhibition of the first is lower: 13.8% for the first, 38.7% for the second.

First: CCOC(=O)C1=C(C)c2ccccc2OC1C(=O)OCC (stereo unspecified)
Second: COC(=O)C1=C(C)N=C2SC(C)C(=O)N2C1/C=C/c1ccccc1 (stereo unspecified)
The inhibition of the first is lower: 9.8% for the first, 19% for the second.

Compared with `COCCN(CCOC)c1nc(N)c2c(N)nc3c(c2c1C#N)CC(=O)N3Cc1ccc(Cl)cc1`, `COc1ccc(CN2C(=O)C(C)S/C2=N/N=C/c2ccco2)cc1` (stereo unspecified) is lower in inhibition: 28.9% for the first, 19.3% for the second.

First: N#Cc1cccc(NC(=O)C2CCCN(C(=O)c3ccc(Cl)cc3)C2)c1 (stereo unspecified)
Second: CCC1(C)NC(=O)N(CC(=O)N2CCN(c3cccc(Cl)c3)CC2)C1=O (stereo unspecified)
The inhibition of the first is lower: 7.79% for the first, 9.91% for the second.

Compared with `Cc1ccc([N+](=O)[O-])cc1S(=O)(=O)N1CCCN(C)CC1`, `CCc1nccn1S(=O)(=O)c1cccc([N+](=O)[O-])c1` is higher in inhibition: -9.68% for the first, -8.99% for the second.

Going from `CN(CCC1CCOCC1)Cc1cn[nH]c1-c1ccc(-c2ccccc2)cc1` to `Cc1nn(-c2ccccc2)c2c1C(c1ccc(F)cc1)C(C#N)=C(N)O2` (stereo unspecified), the inhibition rises from 18% to 24%.

Compared with `CCOc1ccc(OCc2cccc(C(=O)N(CC)CC)c2)cc1`, `CC(C)CCN1CCC(C)(NC(=O)c2ccccc2)C1=O` (stereo unspecified) is lower in inhibition: 21.6% for the first, 10.4% for the second.

Compared with `O=C(O)c1cccnc1Sc1ncnc2sc3c(c12)CCC3`, `Brc1ccc2nc(N3CCCC3)sc2c1` is higher in inhibition: -4.59% for the first, 22.5% for the second.

First: Cc1nc(N2CCCCC2)sc1C=O
Second: CC(C)N(C(=O)CN1CCN(S(=O)(=O)c2ccc(Br)s2)CC1)C(C)C
The inhibition of the first is lower: -8.24% for the first, 16.4% for the second.

For `Cc1nc2ccccc2cc1OCc1ccc(F)cc1`, the inhibition was 40.5% (active).
For `O=C(NC1CCCCC1)c1ccc(-c2ccc(Cl)cc2)o1`, the inhibition was 46.1% (active).
With `C/C(=N\Nc1nc(Nc2ccccc2)nc(N2CCOCC2)n1)c1cccs1` the inhibition was 41.3% (active).
For `CCCCCCCCn1c2c(c(=N)c3c1CCC3)CCCC2`, the inhibition was 49.1% (active).
For `CN(c1ccccc1)S(=O)(=O)c1ccc(NC(=O)COc2ccccc2)cc1`, the inhibition was 40.2% (active).
For `CCc1ccc2oc(-c3ccc(N)cc3)nc2c1`, the inhibition was 41.3% (active).
With `Cc1ccc2c(c1)C1CN(C)CCC1N2S(=O)(=O)c1ccc(Oc2ccc([N+](=O)[O-])cc2)cc1` (stereo unspecified) the inhibition was 43.1% (active).
In the case of `CC(Nc1nc(C(F)(F)F)nc2ccccc12)c1cccs1` (stereo unspecified), the inhibition is reported as 42.6% (active).
In the case of `COc1ccc(/C=C(\C#N)C(=O)ONC2=NCCCCC2)cc1`, the inhibition is reported as 48.2% (active).
With `Cc1cccc(N=Nc2c(O)[nH]c3ccc(F)cc23)c1` the inhibition was 43.6% (active).
For `Nc1nc(-c2ccccc2)cc(-c2ccccc2)n1`, the inhibition was 41.6% (active).
In the case of `N/C(Cc1ccc([N+](=O)[O-])cc1)=N\OC(=O)C1CCCCC1`, the inhibition is reported as 61.6% (active).
With `N/C(Cc1ccc([N+](=O)[O-])cc1)=N\OC(=O)COc1ccc2ccccc2c1` the inhibition was 68.6% (active).
For `CCc1cccc(CC)c1NC(=S)NCc1ccc2[nH]c(C)cc2c1`, the inhibition was 48.6% (active).
For `CCOC(=O)c1ccccc1N1C(=O)C2Sc3[nH]c(=O)sc3C(/C=C/c3ccccc3)C2C1=O` (stereo unspecified), the inhibition was 40.6% (active).
With `CC(C)c1nccn1S(=O)(=O)c1cc([N+](=O)[O-])ccc1Cl` the inhibition was 43.6% (active).
For `CCc1nc(C)cn1S(=O)(=O)c1cc([N+](=O)[O-])ccc1Cl`, the inhibition was 53.6% (active).
With `CC(C)c1cc(C(N)=O)c(NC(=O)c2cccc(COc3ccc(Br)cc3)c2)s1` the inhibition was 40.9% (active).
With `COc1ccccc1C1C(C#N)=C(N)Oc2c1c(-c1ccccc1)nn2-c1ccccc1` (stereo unspecified) the inhibition was 40.7% (active).
In the case of `c1c2c(cc3sc(N4CCCCC4)nc13)OCCO2`, the inhibition is reported as 43.1% (active).
